Measurements: PubChem BioAssay
Calls of active or inactive are those of the source.

Columns and labels:
[1] = binders of probe aFSTL3 on microarray, primary screen, stem cell growth factor project, biochemical, small-molecule microarray, fluorescence 635/667 (AID 1064); conditions: higher = more signal;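 also: measures binding of the biotinylated anti-FSTL3 antibody to printed compounds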
[2] = binders from COS7 lysate, DM2A8 probe, primary screen, torsin A project, cell lysate, small-molecule microarray, fluorescence 635/667 (AID 1065); conditions: higher = more signal, COS7 lysate expressing mutant human TOR1A
[3] = binders of probe aFGF2 on microarray, primary screen, stem cell growth factor project, biochemical, small-molecule microarray, fluorescence 635/667 (AID 1067); conditions: higher = more signal;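 also: measures binding of biotinylated aFGF2 protein to printed compounds on slides; z-score merges feature fluorescence and signal-to-noise across triplicate slides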
[4] = binders of probe aFGF10 on microarray, primary screen, stem cell growth factor project, biochemical, small-molecule microarray, fluorescence 635/667 (AID 1071); conditions: higher = more signal;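 also: score merges 667 nm spot intensity and signal to noise from triplicate slides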
[5] = molecular target: Neurogenic locus notch homolog protein 2 (Homo sapiens) (UniProt Q04721); assay: Notch2 binders on small-molecule microarrays, primary screen, biochemical, small-molecule microarray, 635 nm fluorescence, stem cell growth factors (AID 1073); conditions: Notch2 binding, higher = more signal
Chain of Neurogenic locus notch homolog protein 2 (Homo sapiens) (Q04721 whole entry, looked up, canonical isoform): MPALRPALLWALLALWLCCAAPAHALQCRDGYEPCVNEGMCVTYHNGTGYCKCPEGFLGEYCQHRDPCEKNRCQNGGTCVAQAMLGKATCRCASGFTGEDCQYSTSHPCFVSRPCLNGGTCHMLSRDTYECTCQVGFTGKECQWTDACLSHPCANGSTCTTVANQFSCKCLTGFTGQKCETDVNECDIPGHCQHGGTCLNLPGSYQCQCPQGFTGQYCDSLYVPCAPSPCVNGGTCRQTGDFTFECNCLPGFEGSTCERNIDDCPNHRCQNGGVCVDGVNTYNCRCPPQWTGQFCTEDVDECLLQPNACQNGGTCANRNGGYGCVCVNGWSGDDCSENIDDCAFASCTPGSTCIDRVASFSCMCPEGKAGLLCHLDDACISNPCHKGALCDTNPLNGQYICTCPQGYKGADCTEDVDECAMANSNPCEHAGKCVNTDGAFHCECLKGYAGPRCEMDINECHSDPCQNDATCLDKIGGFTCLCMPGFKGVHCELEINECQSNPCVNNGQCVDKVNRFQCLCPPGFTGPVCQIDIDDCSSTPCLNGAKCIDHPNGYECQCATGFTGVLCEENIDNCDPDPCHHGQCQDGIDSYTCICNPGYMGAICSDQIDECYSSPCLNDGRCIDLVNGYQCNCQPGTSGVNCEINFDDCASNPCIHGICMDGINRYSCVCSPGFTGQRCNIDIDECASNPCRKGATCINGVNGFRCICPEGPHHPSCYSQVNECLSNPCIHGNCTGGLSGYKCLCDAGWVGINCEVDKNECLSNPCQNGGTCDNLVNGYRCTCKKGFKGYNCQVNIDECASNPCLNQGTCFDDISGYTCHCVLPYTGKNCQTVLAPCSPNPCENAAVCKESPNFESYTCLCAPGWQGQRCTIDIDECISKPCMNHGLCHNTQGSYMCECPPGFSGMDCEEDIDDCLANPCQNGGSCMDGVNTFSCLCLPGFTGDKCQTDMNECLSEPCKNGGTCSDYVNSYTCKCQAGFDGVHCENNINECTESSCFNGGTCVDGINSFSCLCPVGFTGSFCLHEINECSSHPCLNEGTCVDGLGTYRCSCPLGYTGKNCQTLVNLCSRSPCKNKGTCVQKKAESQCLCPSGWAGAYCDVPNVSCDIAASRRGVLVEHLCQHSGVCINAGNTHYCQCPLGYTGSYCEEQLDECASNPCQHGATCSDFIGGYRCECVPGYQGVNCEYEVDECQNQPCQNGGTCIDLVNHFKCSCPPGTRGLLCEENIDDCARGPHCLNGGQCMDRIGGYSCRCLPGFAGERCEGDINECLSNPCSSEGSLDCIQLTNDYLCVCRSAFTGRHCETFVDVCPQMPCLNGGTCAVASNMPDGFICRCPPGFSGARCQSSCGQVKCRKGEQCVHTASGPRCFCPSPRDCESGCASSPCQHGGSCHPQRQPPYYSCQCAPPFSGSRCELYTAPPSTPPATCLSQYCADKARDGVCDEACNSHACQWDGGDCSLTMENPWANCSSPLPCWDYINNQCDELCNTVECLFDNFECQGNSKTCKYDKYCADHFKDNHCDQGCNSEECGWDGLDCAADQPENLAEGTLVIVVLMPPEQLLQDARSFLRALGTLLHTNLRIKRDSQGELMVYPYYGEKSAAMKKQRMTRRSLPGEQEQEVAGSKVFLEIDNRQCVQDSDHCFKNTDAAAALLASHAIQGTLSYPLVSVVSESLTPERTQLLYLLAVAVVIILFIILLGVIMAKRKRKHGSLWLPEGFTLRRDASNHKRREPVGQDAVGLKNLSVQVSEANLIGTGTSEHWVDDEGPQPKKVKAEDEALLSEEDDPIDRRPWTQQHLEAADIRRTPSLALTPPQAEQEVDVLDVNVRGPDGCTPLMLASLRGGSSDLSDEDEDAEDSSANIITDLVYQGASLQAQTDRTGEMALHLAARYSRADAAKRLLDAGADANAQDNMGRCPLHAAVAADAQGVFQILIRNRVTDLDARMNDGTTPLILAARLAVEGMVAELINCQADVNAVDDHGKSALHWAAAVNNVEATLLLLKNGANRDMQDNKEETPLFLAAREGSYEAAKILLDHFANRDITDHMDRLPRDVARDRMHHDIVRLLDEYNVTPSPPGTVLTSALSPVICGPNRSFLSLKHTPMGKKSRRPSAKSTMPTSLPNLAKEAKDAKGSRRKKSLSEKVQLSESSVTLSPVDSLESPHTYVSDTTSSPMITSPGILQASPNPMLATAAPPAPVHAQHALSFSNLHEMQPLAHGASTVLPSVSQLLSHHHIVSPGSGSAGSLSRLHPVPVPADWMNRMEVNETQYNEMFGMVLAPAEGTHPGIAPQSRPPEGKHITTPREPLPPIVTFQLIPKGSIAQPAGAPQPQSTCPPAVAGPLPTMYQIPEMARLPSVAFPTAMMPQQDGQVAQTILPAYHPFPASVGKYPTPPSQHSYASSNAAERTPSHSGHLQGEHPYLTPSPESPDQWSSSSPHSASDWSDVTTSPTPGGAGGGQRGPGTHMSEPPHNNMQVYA

[6] = molecular target: Pro-neuregulin-1, membrane-bound isoform (Homo sapiens) (UniProt Q02297); assay: NRG1 binders on small-molecule microarrays, primary screen, psychiatric disease protein project, biochemical, small-molecule microarray, fluorescence 635/667 (AID 1075); conditions: NRG1 binding, 635 nm fluorescence, higher = more signal;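 also: score combines 667 nm spot fluorescence with signal to noise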
Chain of Pro-neuregulin-1, membrane-bound isoform (Homo sapiens) (Q02297 whole entry, looked up, the tested form may be a part, canonical isoform): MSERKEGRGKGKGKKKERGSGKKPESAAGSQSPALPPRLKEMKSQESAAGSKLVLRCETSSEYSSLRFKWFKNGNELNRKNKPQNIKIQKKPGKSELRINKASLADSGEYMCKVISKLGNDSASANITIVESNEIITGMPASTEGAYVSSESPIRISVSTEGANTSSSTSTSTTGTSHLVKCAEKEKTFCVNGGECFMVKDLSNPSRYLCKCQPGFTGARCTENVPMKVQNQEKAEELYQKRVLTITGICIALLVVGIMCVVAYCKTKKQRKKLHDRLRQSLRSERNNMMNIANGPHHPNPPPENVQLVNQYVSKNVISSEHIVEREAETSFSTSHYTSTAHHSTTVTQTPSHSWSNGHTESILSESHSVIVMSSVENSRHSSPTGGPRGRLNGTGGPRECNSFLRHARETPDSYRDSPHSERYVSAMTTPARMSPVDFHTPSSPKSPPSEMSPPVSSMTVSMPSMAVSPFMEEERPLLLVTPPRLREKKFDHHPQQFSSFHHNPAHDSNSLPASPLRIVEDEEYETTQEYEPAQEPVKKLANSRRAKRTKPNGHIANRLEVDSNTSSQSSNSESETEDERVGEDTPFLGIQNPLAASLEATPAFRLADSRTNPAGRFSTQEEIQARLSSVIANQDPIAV

[7] = system: Neuregulin-1 EGF-like domain; assay: binders of neuregulin-1 EGF-like domain, primary screen, biochemical, small-molecule microarray, 635 nm fluorescence (AID 1081); conditions: small-molecule microarray binding, higher = more signal;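 also: binding of the protein to compounds printed on small-molecule microarray slides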
[8] = FRG1 promoter luciferase signal modulators, primary screen, FRG1 inhibition for FSHD, cell-based, C2C12 myotubes, firefly/Renilla luciferase, luminescence (AID 1084); conditions: higher = more signal, called active from +8 up or from −8 down
[9] = binders of probe aFST on microarray, primary screen, stem cell growth factor project, biochemical, small-molecule microarray, fluorescence 635/667 (AID 1086); conditions: higher = more signal;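 also: score merges 667 nm fluorescence with signal-to-noise of each printed compound spot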
[10] = binders of probe aHhip on microarray, primary screen, stem cell growth factor project, biochemical, small-molecule microarray, fluorescence 635/667 (AID 1087); conditions: higher = more signal;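 also: score merges spot fluorescence at 667nm with spot signal to noise ratio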

Row | SMILES | composite z-score [1] | composite z-score [2] | composite z-score [3] | composite z-score [4] | composite z-score [5] | composite z-score [6] | composite z-score [7] | z-score [8] | composite z-score [9] | composite z-score [10]
1 | C=CC(COC(C)=O)NS(=O)(=O)c1ccc(Br)cc1 (stereo not given) | -0.647 | 0.58 | -0.105 | 0.366 | 0.363 | 0.0456 | 0.583 | -0.747 (inactive) | 0.0296 | 0.174
2 | C=CCC(OC(C)=O)[C@@H]1[C@@H](N(Cc2cccc3ccccc23)C(=O)c2cccc3ccccc23)c2cc(OCCCO)ccc2N1C(=O)c1ccc2ccccc2n1 (stereo not given in full) | -0.218 | 0.215 | 0.0083 | 0.281 | -0.0258 | -0.0137 | -0.444 | -2.01 (inactive) | 0.0846 | 0.0826
3 | CCOC(=O)C1=C[C@@H](C(C)C)N(S(=O)(=O)c2ccc(C)cc2)[C@H]1c1ccc(C(C)C)cc1 | -0.462 | 0.352 | -0.0647 | 0.543 | 1.52 | 0.609 | 0.683 | -1.89 (inactive) | 0.937 | -0.0754
4 | C[N+](C)(C)CCCCCCNC(=O)[C@H]1C[C@H]2C(=O)N3CCC[C@H]3C(=O)N2[C@H]1c1ccc(O)cc1 | 0.159 | 1.01 | -0.116 | -0.0314 | -0.967 | 1.96 | 1.37 | 3.58 (inactive) | -0.106 | -0.0618
5 | C=CCOC(=O)[C@@H]1[C@H]2C(=O)O[C@H](c3ccccc3)[C@H](c3ccccc3)N2[C@H](c2ccc(OCCOC(=O)[C@@H]3C[C@@H]4C(=O)N[C@@H](Cc5ccccc5)C(=O)N4[C@@H]3c3cccc(OCCO)c3)cc2)[C@@]12C(=O)Nc1ccc(I)cc12 | 0.224 | 0.63 | -0.0566 | 0.764 | 1.03 | 1.03 | 1.06 | 1.06 (inactive) | 0.043 | -0.0196
6 | C=CCC(OC(C)=O)[C@@H]1[C@@H](N(Cc2cc3ccccc3o2)C(=O)c2ccc(C)cc2)c2cc(OCCCO)ccc2N1C(=O)c1ccc2ccccc2c1 (stereo not given in full) | -0.0336 | 0.117 | -0.0785 | 0.339 | 0.112 | -0.189 | 0.38 | -2.76 (inactive) | -0.0921 | -0.201
7 | C=CCC(OC(C)=O)[C@@H]1[C@@H](N(Cc2cccc3ccccc23)C(=O)c2ccc(C)cc2)c2cc(OCCCO)ccc2N1C(=O)Cc1ccc(OC)cc1 (stereo not given in full) | -0.186 | 0.307 | -0.117 | 0.29 | 0.0151 | 0.0635 | -0.391 | -1.71 (inactive) | 0.146 | -0.0994
8 | CCCNC(=O)[C@@H]1c2ccccc2C(=O)N(Cc2ccccc2)[C@H]1c1ccc(CO)cc1 | 0.0651 | -0.427 | -0.0861 | -0.533 | -0.195 | 1.09 | 1.11 | -1.14 (inactive) | -0.115 | 0.132
9 | COC(=O)c1ccc(OC)c(/C=C\CC(OC(C)=O)c2ccccc2)c1 (stereo not given) | 0.428 | -0.284 | -0.138 | 0.229 | 1.2 | 0.993 | 0.971 | -1.21 (inactive) | -0.405 | 0.206
10 | C=C(COC)/C(=C/C[C@H](OC(=O)c1ccncc1)c1cccc(OCCO)c1)c1cc(C(=O)OC)ccc1OC | -0.282 | 0.635 | -0.116 | 0.783 | 0.0724 | 0.555 | 1.27 | -0.889 (inactive) | -0.0832 | 0.0505
11 | COCCOC(=O)N1C(=O)[C@@]2(c3cc(C#CC4(O)CCCCCC4)ccc31)[C@H](C(=O)N1CCCCCCC1)[C@H]1C(=O)O[C@H](c3ccccc3)[C@H](c3ccccc3)N1[C@@H]2c1ccccc1OCCO | 2.49 | 0.859 | 0.249 | 0.298 | 1.25 | 1.17 | 1.28 | 0.25 (inactive) | 2.2 | 1.04
12 | CC1CC/C=C\[C@H]2OC34C=CCN(Cc5ccccc5)C(=O)[C@H]3N(CCCCCO)C(=O)[C@@H]4C2C(=O)O1 (stereo not given in full) | 0.158 | -0.467 | -0.149 | 0.155 | -0.864 | -0.68 | 1.5 | 0.367 (inactive) | -0.677 | -0.312
13 | CCCCCCCCCCC(O)C1C=CC2C(=O)N(Cc3ccccc3)C(=O)C2N1n1cnnc1 (stereo not given) | 0.794 | 0.0622 | 0.279 | 0.137 | 0.53 | 0.919 | 0.843 | 1.91 (inactive) | 1.08 | 0.582
14 | Cc1ccc([C@H]2C(C(=O)O)=C[C@@H](C)N2S(=O)(=O)c2ccc(C)cc2)cc1 | 0.247 | -0.36 | -0.0867 | -0.337 | -0.0054 | 1.52 | 0.962 | -0.282 (inactive) | -0.882 | -0.201
15 | COCCOC(=O)N1C(=O)[C@@]2(c3cc(C#CCNC(N)=O)ccc31)[C@H](c1ccccc1OCCO)N1[C@H](c3ccccc3)[C@H](c3ccccc3)OC(=O)[C@H]1[C@@H]2C(N)=O | -0.309 | 0.092 | -0.171 | 0.244 | 0.77 | 0.429 | 0.874 | -1.33 (inactive) | 0.477 | -0.284
16 | COC(=O)C[C@H]1O[C@]2(C(=O)N(Cc3ccccc3)c3ccc(NC(C)=O)cc32)[C@@H](C)[C@@H]1[Si](C)(C)c1ccc(OC)cc1 | -0.383 | -0.148 | -0.0543 | 0.489 | 1.12 | 0.264 | 0.882 | -1.98 (inactive) | 0.113 | -0.273
